High-throughput results deposited in PubChem BioAssay by National Center for Advancing Translational Sciences (NCATS).
This is a sample that favours compounds with a hit; in the whole collection about 1.2% have one here.
KCNH2 3.1 block: inhibitors of human KCNH2 3.1 potassium channel isoform. AID 720553. U2OS KCNH2 3.1, thallium flux FluxOr; active compounds read low. actives 0.95% (n = 340,000). activity change, % (tested at about 1.8 µM);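 active means maximum activity change below -70%; inconclusive means maximum activity change from -70% to -50%; inactive means maximum activity change above -50%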;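 further: thallium influx rate constant from kinetic fluorescence after stimulation buffer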
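Thallium flux read-out: FluxOr dye with Red40 quencher in HBSS/HEPES, 45 min at RT. Rate constants from kinetic reads were normalized to positive and negative DMSO controls. Cells: U2OS virally expressing the 3.1 isoform.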
TRPV1 PAM: enhances activation of the human vanilloid receptor TRPV1 | Q8NER1 | TRPV1-expressing cells, Fluo-8 calcium influx, capsaicin EC20 potentiation | potentiation, % at 8.33 µM | actives 0.02% (n = 320,000); in the data active means potentiation above about 80%; inconclusive means between about 30% and that limit
Target sequence (Q8NER1 whole entry, looked up): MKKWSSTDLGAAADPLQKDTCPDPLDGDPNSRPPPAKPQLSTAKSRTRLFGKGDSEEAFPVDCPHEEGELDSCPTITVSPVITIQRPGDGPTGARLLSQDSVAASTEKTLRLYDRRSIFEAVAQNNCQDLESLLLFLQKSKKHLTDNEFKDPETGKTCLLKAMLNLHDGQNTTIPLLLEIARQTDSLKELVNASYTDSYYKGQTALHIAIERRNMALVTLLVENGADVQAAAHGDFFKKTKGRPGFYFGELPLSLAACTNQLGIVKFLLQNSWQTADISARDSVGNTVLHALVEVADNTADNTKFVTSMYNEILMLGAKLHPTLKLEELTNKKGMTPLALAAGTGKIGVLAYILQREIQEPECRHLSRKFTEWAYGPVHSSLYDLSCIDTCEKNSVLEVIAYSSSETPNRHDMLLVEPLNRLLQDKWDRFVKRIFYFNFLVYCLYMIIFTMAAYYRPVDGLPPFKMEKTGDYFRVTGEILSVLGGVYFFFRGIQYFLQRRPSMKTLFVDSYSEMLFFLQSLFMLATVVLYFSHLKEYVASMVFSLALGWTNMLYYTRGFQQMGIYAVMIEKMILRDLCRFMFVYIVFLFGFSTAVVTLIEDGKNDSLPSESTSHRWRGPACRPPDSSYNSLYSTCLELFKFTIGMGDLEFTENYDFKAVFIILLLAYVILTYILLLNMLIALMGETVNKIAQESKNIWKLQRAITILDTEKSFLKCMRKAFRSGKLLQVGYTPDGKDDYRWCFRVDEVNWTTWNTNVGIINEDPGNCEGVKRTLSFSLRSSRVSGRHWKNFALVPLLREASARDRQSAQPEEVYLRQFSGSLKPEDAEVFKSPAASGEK
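Fluo-8 calcium influx in TRPV1-expressing cells, kinetic read (ex 480/em 520 nm). Compound added and read 3 min for agonist activity, followed by capsaicin at EC20 final and 2 min further read for enhancement.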
TRPV1 ag: activates the human vanilloid receptor TRPV1 | activation, % at 8.33 µM | AID 540275 | TRPV1-expressing cells, Fluo-8 calcium influx, agonist mode | actives 0.19% (n = 320,000); in the data active means activation above about 80%; inconclusive means between about 30% and that limit
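TRPV1-expressing cells were cultured overnight at 35.5C and loaded with Fluo-8 calcium dye for 40 to 90 min at room temperature. After a 10 s baseline, compound was added and calcium influx was read kinetically for 3 min (ex 480/em 520 nm).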
hERG WT inh: blocks the wildtype human KCNH2 potassium channel; Q12809; U2OS, BacMam KCNH2, thallium flux FluxOr; active compounds read low; activity change, % at 1.84 µM; actives 0.37% (n = 340,000); AID 720551;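 active means maximum activity change below -70%; inconclusive means maximum activity change between -70% and -50%; inactive means maximum activity change above -50%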
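U2OS cells transduced with wild-type KCNH2 virus are loaded with FluxOr dye for 45 min, and thallium flux is measured in kinetic reads before and after stimulation buffer. Rate constants are normalized to DMSO controls.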
Hits are given with their value; . = inactive; ? = inconclusive; / = no result given.

SMILES	KCNH2 3.1 block	TRPV1 PAM	TRPV1 ag	hERG WT inh
Cc1cn(S(=O)(=O)c2ccccc2[N+](=O)[O-])cn1	.	.	.	.
CCc1cc(-c2onc(C)c2-c2cscn2)c(O)cc1OC	-90	.	.	.
CCOc1ccc(CN2CCN(Cc3cccn3-c3ncccn3)CC2CCO)cc1 (stereo unspecified)	-111.5	.	.	?
CCOC(=O)C(Cc1ccccc1)C(=O)Nc1cccc(C)c1 (stereo unspecified)	.	.	85	.
CCCCNc1c(-c2ccc(OC)c(SC3CCCCC3)c2)nc2ccc(C)cn12	.	/	/	.
O=C1NCN(c2ccccc2)C12CCN(CCCC(c1ccc(F)cc1)c1ccc(F)cc1)CC2	.	.	.	-194
Cc1ccccc1-n1nnnc1SCc1cc(=O)n2ccsc2n1	.	.	.	.
CCOC(=O)c1c(NC(=O)CSc2nnc(CNc3ccc(OC)cc3)n2C)sc(C)c1C	.	.	.	.
Cn1c(=S)c2[nH]c(SCC3CCCO3)nc2n(C)c1=O (stereo unspecified)	.	/	/	.
CC(OC(=O)c1ccc(Cl)c(S(=O)(=O)N2CCOCC2)c1)C(=O)Nc1ccc(S(N)(=O)=O)cc1 (stereo unspecified)	.	.	.	.
COc1ccccc1CC(O)CC1c2c(cc3c(c2OC)OCO3)CCN1C (stereo unspecified)	.	/	/	.
Cc1cccc(NC(=O)C2CCCN2/C=C/C(=O)C(F)(F)F)c1C (stereo unspecified)	.	.	.	.
Cc1ccc(-c2nnc(-n3ncc(C#N)c3N)c3ccccc23)cc1C	.	.	.	.
COC(=O)[C@@]12CCCCN1[C@H](c1ccc(-c3ccc(F)cc3)c(OC)c1)[C@H]1C(=O)N(C)C(=O)[C@H]12	-94.8	/	/	.
COc1ccc(OC)c2c1C(=O)c1ccccc1C2=O	.	.	.	.
CC1CCN(S(=O)(=O)c2ccc3c(c2)N(CC(=O)NCCN2C(C)CCCC2C)C(=O)CS3)CC1 (stereo unspecified)	.	.	.	-75.7
CCN(CC)CCCN(C(=O)c1ccco1)c1nc(-c2ccc(Cl)cc2)cs1	-80	.	.	.
CC(C)C(OC(=O)c1cccc(S(=O)(=O)NCC(F)(F)F)c1)C(=O)NC(N)=O (stereo unspecified)	.	.	.	.
CC(C)(C)OC(=O)N1CCC(CNC(=O)c2ccc(F)cc2)CC1	.	.	?	.
CCOC(=O)C1CCN(C(=O)c2ccc3c(=O)n4nc(Nc5ccccc5OC)sc4nc3c2)CC1	-75	/	/	.
O=C(NCc1ccccc1)c1ccc(-c2ccc(F)cc2)o1	.	.	?	-259.8
CCOC(=O)c1nc(C)sc1-c1ccnn1S(=O)(=O)c1cccc(Cl)c1	.	.	.	-135
Cc1cc(C(=O)N/N=C/c2cccc(OC(=O)c3cccc(Br)c3)c2)n[nH]1	-190.6	.	.	-151.2
O=C(N/N=C/c1ccccn1)c1cccc([N+](=O)[O-])c1	.	?	.	.
C=CCNCCCCOc1ccc(OCc2ccccc2)cc1	?	.	.	/
SMILES	KCNH2 3.1 block	TRPV1 PAM	TRPV1 ag	hERG WT inh
COc1ccccc1C(=O)Nc1c(C(=O)N(CCN(C)C)Cc2ccco2)oc2ccccc12	.	.	.	.
C[N+]1(CC(O)COCC2COc3ccccc3O2)CCOCC1 (stereo unspecified)	.	.	.	.
O=c1cc(CSc2nnnn2-c2ccccc2)nc2sccn12	-72	.	.	.
COc1ccc(C(CC(=O)c2ccc3c(c2)OCO3)C(=O)O)cc1OC (stereo unspecified)	.	/	/	.
Cc1ccc(Nc2nc(C)nc3c2oc2ccccc23)cc1	.	.	88	.
CCn1c(C(=O)NC2CCC(C)CC2)cc2sccc21 (stereo unspecified)	.	.	?	-233
O=C(Nc1ccnn1C1CCN(CCCC2CCCC2)CC1)c1ccccc1Cl	-106	.	.	-93
CC1Sc2ccc(C(=O)N(CCc3ccccc3)Cc3ccccc3)cc2NC1=O (stereo unspecified)	.	/	/	.
Cc1cc(C)c(CN2CCC(n3nccc3NC(=O)c3ccccc3Cl)CC2)cc1C	/	.	.	.
Cc1cc(F)c(F)c(C(=O)N2CCC(C)CC2)c1Cl	-135	.	.	.
CCCCCCSc1ccc(-c2nc3ccc(C)cn3c2NCc2ccccc2)cc1	.	?	?	.
O=[N+]([O-])c1cc([N+](=O)[O-])c2n[nH]c(-c3ccccc3)c2c1	.	.	.	.
O=C(O)CC1S/C(=N\N=C2CCCCCC2)N(c2ccccc2)C1=O (stereo unspecified)	.	.	.	-104
CCCCN(CC)CCNC(=O)c1cn(-c2ccc(Cl)cc2)c(=O)c2ccccc12	-78	.	.	?
FC(F)c1nnc2ccc(Cl)nn12	.	.	.	.
O=C(COC(=O)CNC(=O)c1ccc2c(c1)OCO2)Nc1ncc(Cl)cc1Cl	.	.	.	.
Cc1ccc(Nc2nc(N)nc(CN3CCN(Cc4ccc5c(c4)OCO5)CC3)n2)cc1C	-104	.	.	?
COc1c(C=O)c2c(c(OC)c1OC)-c1ccc(OC)c(=O)cc1C(NC(C)=O)CC2 (stereo unspecified)	.	/	/	.
CCN(CC1CCCN(CCc2cccc(F)c2)C1)C(=O)c1ccoc1C (stereo unspecified)	.	/	/	.
COCCCN(C(=O)c1ccco1)c1nc(-c2ccc(OC)cc2)cs1	.	.	.	.
CN(C)S(=O)(=O)N1CCN(c2ccc([N+](=O)[O-])c(N3CCCCC3)c2)CC1	.	.	.	.
CCOc1ccc(S(=O)(=O)Nc2c(C)n(C)n(-c3ccccc3)c2=O)cc1	.	.	.	-197.2
Nc1cccc2c1C(=O)N(CC(=O)NC13CC4CC(CC(C4)C1)C3)C2=O	.	.	.	-105
CCN(CC)CC(C)(C)C(=O)/C=C/c1ccc(/C=C/C(=O)C(C)(C)CN(CC)CC)cc1	.	/	/	.
Cc1cc(C)n2nc(SCc3ccccc3C(=O)O)nc2n1	-191	.	.	-144
SMILES	KCNH2 3.1 block	TRPV1 PAM	TRPV1 ag	hERG WT inh
CN1CCN(c2ccc(NC(=S)NC(=O)c3cccc4c(Cl)cccc34)cc2)CC1	-91	.	.	.
COCCCNCCCCOc1ccc(OCc2ccccc2)cc1	-77	.	.	.
CC(C)OCCCNC(=O)C1CCC(CNS(=O)(=O)c2ccccc2)CC1 (stereo unspecified)	-85.0	.	.	.
CCc1ccc(NC(=O)c2cc(C(C)C)on2)cc1	.	.	82	.
COc1cccc(-c2nn(C)c3sc(C(=O)NCc4ccc5c(c4)OCO5)cc23)c1	-91.6	/	/	.
O=C(COC(=O)C12CC3CC(CC(O)(C3)C1)C2)NCc1ccco1	/	.	.	/
O=[N+]([O-])c1ccc(COc2ccc(CN3CCOCC3)cc2)cc1	.	/	/	.
O=c1c(Cc2c(F)cccc2Cl)c(O)ccn1CC1CCCO1 (stereo unspecified)	.	?	.	.
COC(=O)c1ccc(CN2CCC(CO)(CCOc3ccccc3)CC2)cc1	-97	.	.	.
FC(F)(F)C1=NNC(c2ccc3ccccc3c2)=NN1	.	/	/	.
